Source: PubChem BioAssay (NCI)
About 83,000 compounds went through this panel and 20% of them were active in at least one assay; those are over-represented in the sample as a whole.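 In brief: 96-well plates, 48 h treatment, single concentration, percent growth endpoint.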

What was measured:
Experiment in all cases: NCI-60 one-dose screen, 48 h (100 = growth as untreated, 0 = no growth, -100 = all killed); active = growth percent below 10; inactive = the rest
HCT-15 colon = conditions: 10 µM
HT29 colon = conditions: 10 µM
SNB-19 CNS = conditions: 10 µM
U251 CNS = conditions: 10 µM
PC-3 prostate = conditions: 10 µM
UACC-62 melanoma = conditions: 10 µM unless noted
LOX IMVI melanoma = conditions: 10 µM
SK-MEL-28 melanoma = conditions: 10 µM
EKVX NSCLC = conditions: 10 µM
SN12C renal = conditions: 10 µM
UO-31 renal = conditions: 10 µM
TK-10 renal = conditions: 10 µM unless noted
ACHN renal = conditions: 10 µM
CAKI-1 renal = conditions: 10 µM
A498 renal = conditions: 10 µM
CCRF-CEM leukemia = conditions: 10 µM
MOLT-4 leukemia = conditions: 10 µM
SK-MEL-5 melanoma = conditions: 10 µM
SK-MEL-2 melanoma = conditions: 10 µM
SNB-75 CNS = conditions: 10 µM

Measured: growth

Cc1cc(=O)cc(C)n1-c1ccccc1
inactive: HCT-15 colon 104% | HT29 colon 101% | SNB-19 CNS 99.8% | U251 CNS 101% | PC-3 prostate 93.6% | UACC-62 melanoma 99% | LOX IMVI melanoma 98.9% | SK-MEL-28 melanoma 104% | EKVX NSCLC 107% | SN12C renal 89.3% | UO-31 renal 90% | TK-10 renal 96.3% | ACHN renal 102% | CAKI-1 renal 95% | A498 renal 103% | CCRF-CEM leukemia 92.4% | MOLT-4 leukemia 102%

CCOC(=O)c1[nH]c(C)c(C(=O)O)c1C
inactive: HCT-15 colon 109% | HT29 colon 105% | SNB-19 CNS 109% | U251 CNS 107% | PC-3 prostate 88.9% | SK-MEL-5 melanoma 108% | UACC-62 melanoma 107% | LOX IMVI melanoma 106% | SK-MEL-2 melanoma 124% | EKVX NSCLC 105% | SN12C renal 99.5% | UO-31 renal 84.7% | TK-10 renal 104% | ACHN renal 102% | CAKI-1 renal 97.3% | A498 renal 102% | CCRF-CEM leukemia 89.6% | MOLT-4 leukemia 91.9%

O=C(c1ccc(O)cc1)c1ccc(O)cc1
inactive: HCT-15 colon 99.6% | HT29 colon 106% | SNB-19 CNS 111% | U251 CNS 94.1% | PC-3 prostate 103% | SK-MEL-5 melanoma 99.3% | UACC-62 melanoma 110% | LOX IMVI melanoma 97.4% | SK-MEL-28 melanoma 110% | SK-MEL-2 melanoma 101% | SN12C renal 109% | UO-31 renal 85% | TK-10 renal 95% | ACHN renal 107% | A498 renal 73.9% | CCRF-CEM leukemia 106% | MOLT-4 leukemia 102%

O=[N+]([O-])c1cccc(C(F)(F)F)c1
inactive: HCT-15 colon 93.8% | HT29 colon 98.7% | SNB-19 CNS 103% | U251 CNS 104% | PC-3 prostate 94.6% | SK-MEL-5 melanoma 107% | UACC-62 melanoma 101% | LOX IMVI melanoma 99.7% | SK-MEL-2 melanoma 116% | EKVX NSCLC 104% | SN12C renal 95.1% | UO-31 renal 96.3% | TK-10 renal 108% | CAKI-1 renal 94.3% | A498 renal 98.4% | CCRF-CEM leukemia 96.2% | MOLT-4 leukemia 102%

CC(=O)N(C)c1ccc([N+](=O)[O-])cc1
inactive: HCT-15 colon 102% | HT29 colon 102% | SNB-19 CNS 97.5% | U251 CNS 101% | PC-3 prostate 93.5% | SK-MEL-5 melanoma 103% | UACC-62 melanoma 104% | LOX IMVI melanoma 98.4% | SK-MEL-28 melanoma 114% | SK-MEL-2 melanoma 92% | EKVX NSCLC 122% | SN12C renal 96.9% | UO-31 renal 104% | TK-10 renal 95.8% | ACHN renal 99.4% | CAKI-1 renal 107% | A498 renal 116% | CCRF-CEM leukemia 119% | MOLT-4 leukemia 75.9%

CCC(O)CC(CC)CO (stereo not given)
inactive: HCT-15 colon 104% | HT29 colon 113% | SNB-19 CNS 114% | U251 CNS 111% | PC-3 prostate 101% | UACC-62 melanoma 112% | LOX IMVI melanoma 103% | SK-MEL-28 melanoma 101% | SK-MEL-2 melanoma 134% | EKVX NSCLC 93.7% | SN12C renal 111% | UO-31 renal 94.6% | TK-10 renal 111% | ACHN renal 105% | CAKI-1 renal 96.6% | A498 renal 99.2% | CCRF-CEM leukemia 96.2% | MOLT-4 leukemia 102%

OC1OC(COC(c2ccccc2)(c2ccccc2)c2ccccc2)C(O)C(O)C1O (stereo not given)
inactive: HCT-15 colon 98.6% | HT29 colon 110% | SNB-75 CNS 72% | U251 CNS 91% | SK-MEL-5 melanoma 100% | UACC-62 melanoma 85.5% | LOX IMVI melanoma 93.6% | SK-MEL-28 melanoma 91.4% | SK-MEL-2 melanoma 91.5% | SN12C renal 74% | UO-31 renal 76.7% | ACHN renal 96.9% | A498 renal 93.7% | MOLT-4 leukemia 87.6%

CC(=O)NC(N)=S
inactive: HCT-15 colon 109% | HT29 colon 97.7% | SNB-19 CNS 101% | U251 CNS 105% | PC-3 prostate 92.6% | SK-MEL-5 melanoma 107% | UACC-62 melanoma 109% | LOX IMVI melanoma 102% | SK-MEL-2 melanoma 111% | EKVX NSCLC 118% | SN12C renal 104% | TK-10 renal 100% | ACHN renal 104% | CAKI-1 renal 100% | A498 renal 112% | CCRF-CEM leukemia 86.7% | MOLT-4 leukemia 77.4%

CCN1C(=O)/C(=C/C=C/N(C)c2ccccc2)SC1=S
inactive: HCT-15 colon 81.5% | HT29 colon 90.4% | SNB-19 CNS 94.1% | U251 CNS 85.5% | PC-3 prostate 85.1% | SK-MEL-5 melanoma 87.5% | UACC-62 melanoma 91.3% | LOX IMVI melanoma 91.5% | SK-MEL-28 melanoma 94.6% | SK-MEL-2 melanoma 82.5% | SN12C renal 94.4% | UO-31 renal 94.2% | TK-10 renal 85.6% | ACHN renal 75.7% | CAKI-1 renal 91.6% | A498 renal 92.8% | CCRF-CEM leukemia 92% | MOLT-4 leukemia 89%
